Experimental data reported in PubChem BioAssay (NCATS).
Inconclusive results are not listed. Values without a mark were called inactive. Calls of active or inactive are those of the source. Calls follow the shape of the dose curve; as a rule, active = well fitted inhibition curve with a large enough effect in the signal ratio, with a control signal flat (not every such curve was filed as active); inconclusive = small, poorly fitted or top-dose-only effect, or effect the other way, or a change in a side signal; inactive = flat fitted curve, though single readings scatter; the % refers to the signal ratio.

The compounds below were run against Peroxisome proliferator-activated receptor gamma (Homo sapiens) (UniProt P37231) (assay: qHTS assay for small molecule antagonists of peroxisome proliferator-activated receptor gamma signaling (AID 588537; also: % of control where 0% means no effect)). Conditions: HEK293 PPARg-UAS-bla, beta-lactamase ratio, antagonist mode; series mostly up to 76.8 µM; activity, negative = inhibition: at the top concentration.
Sequence of Peroxisome proliferator-activated receptor gamma (Homo sapiens) (P37231 whole entry, looked up): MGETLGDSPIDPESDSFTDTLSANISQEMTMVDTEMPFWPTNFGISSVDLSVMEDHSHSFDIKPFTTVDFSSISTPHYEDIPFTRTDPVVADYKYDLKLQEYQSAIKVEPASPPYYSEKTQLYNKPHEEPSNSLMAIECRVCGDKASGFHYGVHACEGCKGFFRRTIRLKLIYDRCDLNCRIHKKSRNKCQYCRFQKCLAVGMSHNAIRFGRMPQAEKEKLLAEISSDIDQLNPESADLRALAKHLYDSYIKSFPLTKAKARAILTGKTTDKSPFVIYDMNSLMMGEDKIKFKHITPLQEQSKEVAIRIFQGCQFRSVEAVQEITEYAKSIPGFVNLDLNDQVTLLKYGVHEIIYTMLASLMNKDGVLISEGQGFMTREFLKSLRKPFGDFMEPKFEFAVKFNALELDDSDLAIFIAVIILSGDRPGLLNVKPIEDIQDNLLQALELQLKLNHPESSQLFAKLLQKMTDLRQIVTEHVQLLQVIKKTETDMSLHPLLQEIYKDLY
Excerpt: NIH Chemical Genomics Center [NCGC]
U.S. Environmental Protection Agency [EPA]
National Institutes of Environmental Health Sciences [NIEHS]
National Toxicology Program [NTP]
The Peroxisome proliferator-activated receptors (PPARs) are lipid-activated transcription factors of the nuclear receptor superfamily with three distinct subtypes namely PPAR alpha, PPAR delta (also called PPAR beta) and PPAR gamma. All these subtypes heterodimerizes with Retinoid X receptor (RXR) and these heterodimers regulate transcription of various genes. PPAR-gamma (glitazone receptor) ligands have been used in the treatment of type 2 diabetes and dyslipidaemia. It is involved in the regulation of glucose and lipid metabolism. PPAR-gamma activates certain genes like Paraoxonase 1 which is responsible for hydrolyzing organophosphates. PPAR-gamma ligands may also be therapeutically important in the treatment of coronary artery disease, obesity and cancer and atherosclerosis.
NCGC Assay Protocol Summary
Using a beta-lactamase reporter-gene under control of Peroxisome Proliferator-Activated-gamma (PPAR-gamma) response element, a cell-based assay [GeneBLAzer PPAR-gamma-UAS-bla assay developed by Invitrogen] was used to measure PPAR-gamma ligands signaling. GeneBLAzer PPAR-gamma-UAS-bla-HEK293 cells were used with assay medium containing 1% charcoal/dextran treated FBS. The assay was performed in clear bottom black Greiner 1536-well plates. Library compounds were measured for their ability to inhibit the reporter gene activity. Compounds were screened in a titration series in 1536-well format. The fluorescence intensity (405 nm excitation, 460/530 nm emission) was measured using an EnVision plate reader. Data was normalized relative to Rosiglitazone control (50 nM, 100%), and DMSO only wells (basal, 0%). Concentration-response titration points for each compound were fitted to the Hill equation yielding concentrations of half-maximal inhibition (IC50) and maximal response (efficacy) values.
qHTS protocol for PPAR-gamma beta-lactamase assay in antagonist mode
[Step] [Parameter] [Value] [Description]
1. Reagent; 5 uL; 3000 cells/well
2. Incubation; 37 C for 6-6.5 hrs
4. Controls (GW9662, PPAR-gamma antagonist); 23 nL,
5. Agonist (Stimulator); 1uL; Rosiglitazone at 50 nM (final) concentration
6. Incubation; 37 C for 16 hrs
7. Detection reagent; 1 uL of CCF4-dye
8. Incubation; RT for 2 hrs
9. Detection; Fluorescence; Envision plate reader

Compound | activity, negative = inhibition | outcome
Cc1cccc(Nc2cc(Cl)nc(SCC(=O)O)n2)c1C | 0.0561% | –
NCCNCCNCCNCCN | -11.2% | –
CC1=C(/C=C/C(C)=C/C=C/C(C)=C/C(=O)O)C(C)(C)CCC1 | -5.92% | –
CC12CCC(CC1)C(C)(C)O2 | 7.72% | –
O=C1O[C@H]([C@@H](O)CO)C(O)=C1O | – | inactive
Oc1cccc(O)c1 | -0.266% | –
CC(O)COc1ccccc1 (stereo not given) | -0.85% | –
CNC(=O)Oc1ccc2c(c1)[C@]1(C)CCN(C)[C@@H]1N2C | -1.09% | –
CC(O)CN(CCN(CC(C)O)CC(C)O)CC(C)O (stereo not given) | -2.35% | –
COc1ccccc1O | – | inactive
O=S(=O)(O)NC1CCCCC1 | 2.21% | –
CN(C)CCOC(C)(c1ccccc1)c1ccccn1 (stereo not given) | 1.66% | –
CCCCC(CC)COC(=O)c1ccccc1O (stereo not given) | 6.49% | –
C[C@]12C[C@H](O)[C@H]3[C@@H](CCC4=CC(=O)CC[C@@]43C)[C@@H]1CC[C@@H]2C(=O)CO | – | inactive
CCCCCCCCCCCCOS(=O)(=O)O | -4.14% | –
